In PubChem BioAssay AID1159580 (chemical genetic matrix, 2015):
Screen size: about 5,500 compounds; about 2,000 (36%) were called active. About 18% were inconclusive and are not listed. Rule as the data show it: active = normalized growth mostly below about 0.91 (no sharp cut-off); inconclusive = no clear call, values can overlap the other calls; inactive = mostly above about 0.92. Some of the results follow.

Assay: chemical genetic growth profiling, strain panel (AID 1159580);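 also: tested at 20 µM; growth read once vehicle control cultures reached saturation at 30 °C; 1 = growth at the plate median or of vehicle wells; lower values mean less growth of the strain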
Conditions: S. cerevisiae deletion strains, growth OD
[1] = locus YAL040C, strain CLN3, hits give low values
[2] = locus YCL061C, strain MRC1 (second series), hits give low values
[3] = locus YDR363W, strain ESC2, hits give low values
[4] = locus YER002W, strain NOP16, hits give low values
[5] = locus YNL153C, strain GIM3, hits give low values
[6] = locus YNL175C, strain NOP13, hits give low values
[7] = locus YNL197C, strain WHI3, hits give low values
[8] = locus YNL224C, strain SQS1, hits give low values
[9] = locus YNL322C, strain KRE1, hits give low values
[10] = locus YOR083W, strain WHI5 (second series), hits give low values

Measured: normalized growth

CCCC(=O)NCCc1c2n(c3ccc(OC)cc13)CCCc1ccccc1-2
inactive: [1] 0.991 | [2] 1.01 | [3] 0.998 | [4] 0.996 | locus YGR078C, strain PAC10, hits give low values 1.01 | locus YJR075W, strain HOC1, hits give low values 0.995 | locus YMR307W, strain GAS1, hits give low values 1.01 | [5] 0.984 | [6] 0.99 | [7] 0.995 | [8] 0.984 | [9] 1.01 | [10] 0.972

CCCC(=O)NCCc1c2n(c3ccc(OC)cc13)Cc1ccccc1-2
active: [5] 0.754 | [10] 0.686
inactive: locus YAL013W, strain DEP1, hits give low values 0.986 | [1] 1.08 | [2] 1.01 | locus YDR150W, strain NUM1, hits give low values 1 | [3] 0.993 | [4] 0.995 | locus YNL128W, strain TEP1, hits give low values 0.983 | [6] 0.964 | [7] 0.97 | [8] 0.963 | [9] 0.995 | locus YPL055C, strain LGE1, hits give low values 1.01 | locus YPL241C, strain CIN2, hits give low values 1.01

CC[C@H]1OC(=O)C[C@@H](O)[C@H](C)[C@@H](O[C@@H]2O[C@H](C)[C@@H](O[C@H]3C[C@@](C)(O)[C@@H](O)[C@H](C)O3)[C@H](N(C)C)[C@H]2O)[C@@H](CC=O)C[C@@H](C)C(=O)/C=C/C(C)=C/[C@@H]1CO[C@@H]1O[C@H](C)[C@@H](O)[C@@H](OC)[C@H]1OC
inactive: locus YAL021C, strain ccr4, hits give low values 1.01 | locus YAL026C, strain drs2, hits give low values 0.986 | locus YAL030W, strain snc1, hits give low values 0.997 | locus YBL061C, strain skt5, hits give low values 0.986 | locus YBR009C, strain hhf1, hits give low values 1 | locus YBR023C, strain chs3, hits give low values 0.988 | locus YBR171W, strain sec66, hits give low values 0.987 | locus YBR231C, strain swc5, hits give low values 0.989 | locus YBR279W, strain paf1, hits give low values 0.994 | locus YCL011C, strain gbp2, hits give low values 0.995 | locus YCL016C, strain dcc1, hits give low values 1 | locus YCL061C, strain MRC1, hits give low values 1.01 | locus YCL069W, strain vba3, hits give low values 0.992 | locus YCR088W, strain abp1, hits give low values 1 | locus YDL005C, strain med2, hits give low values 0.986 | locus YDL040C, strain nat1, hits give low values 0.99 | locus YDR001C, strain nth1, hits give low values 0.997 | locus YDR069C, strain doa4, hits give low values 0.995 | locus YDR137W, strain rgp1, hits give low values 1.03 | locus YDR159W, strain sac3, hits give low values 0.971 | locus YDR195W, strain ref2 0.975 | locus YDR297W, strain sur2, hits give low values 0.995 | locus YDR334W, strain swr1, hits give low values 0.994 | locus YDR335W, strain msn5, hits give low values 0.98 | locus YDR392W, strain spt3, hits give low values 1.02 | locus YEL003W, strain gim4, hits give low values 0.992 | locus YEL037C, strain rad23, hits give low values 0.99 | locus YEL061C, strain CIN8 (second series), hits give low values 0.992 | locus YER015W, strain faa2, hits give low values 0.99 | locus YER016W, strain bim1, hits give low values 0.991 | locus YER111C, strain swi4, hits give low values 0.98 | locus YER155C, strain BEM2 (second series), hits give low values 0.993 | locus YFR010W, strain ubp6, hits give low values 0.988 | locus YGL167C, strain pmr1, hits give low values 0.986 | locus YGL173C, strain kem1, hits give low values 0.986 | locus YGL227W, strain vid30, hits give low values 0.988 | locus YGL240W, strain doc1, hits give low values 0.992 | locus YGL253W, strain hxk2, hits give low values 0.98 | locus YHR013C, strain ard1, hits give low values 0.985 | locus YHR027C, strain rpn1, hits give low values 0.995 | locus YHR030C, strain SLT2, hits give low values 0.953 | locus YHR079C, strain IRE1, hits give low values 0.948 | locus YHR142W, strain chs7, hits give low values 0.965 | locus YJL092W, strain hpr5, hits give low values 0.986 | locus YJL095W, strain BCK1 (second series), hits give low values 0.991 | locus YJL095W, strain BCK1, hits give low values 0.962 | locus YJL115W, strain asf1, hits give low values 0.983 | locus YJL129C, strain trk1, hits give low values 0.971 | locus YJL154C, strain vps35, hits give low values 0.994 | locus YJL164C, strain tpk1, hits give low values 0.998 | locus YJL166W, strain qcr8, hits give low values 0.991 | locus YJL187C, strain SWE1, hits give low values 0.995 | locus YJR066W, strain TOR1, hits give low values 0.918 | locus YKL160W, strain elf1, hits give low values 0.993 | locus YKR026C, strain gcn3, hits give low values 0.991 | locus YKR091W, strain srl3, hits give low values 0.989 | locus YLL001W, strain dnm1, hits give low values 0.977 | locus YLL026W, hits give low values 0.995 | locus YLL041C, strain sdh2, hits give low values 0.992 | locus YLR027C, strain aat2, hits give low values 0.998 | locus YLR113W, strain HOG1, hits give low values 0.954 | locus YLR221C, strain rsa3, hits give low values 1 | locus YLR258W, strain gsy2, hits give low values 0.995 | locus YLR262C, strain YPT6 (second series), hits give low values 0.989 | locus YLR320W, strain mms22, hits give low values 0.994 | locus YLR342W, strain FKS1, hits give low values 0.984 | locus YLR357W, strain rsc2, hits give low values 0.994 | locus YLR370C, strain arc18, hits give low values 0.986 | locus YLR384C, strain iki3, hits give low values 0.991 | locus YML120C, strain ndi1, hits give low values 1 | locus YMR058W, strain fet3, hits give low values 1 | locus YMR125W, strain sto1, hits give low values 0.983 | locus YMR129W, hits give low values 0.997 | locus YMR205C, strain PFK2, hits give low values 0.986 | locus YMR231W, strain pep5, hits give low values 0.999 | locus YNL071W, strain lat1, hits give low values 0.993 | locus YNL183C, strain NPR1, hits give low values 0.922 | locus YNL209W, strain ssb2, hits give low values 0.993 | locus YNL248C, strain rpa49, hits give low values 0.988 | locus YNL322C, strain KRE1 (second series), hits give low values 0.985 | locus YNR049C, strain mso1, hits give low values 0.99 | locus YOR001W, strain rrp6, hits give low values 0.993 | locus YOR070C, strain gyp1, hits give low values 0.996 | locus YOR080W, strain dia2, hits give low values 0.977 | locus YOR083W, strain WHI5, hits give low values 0.997 | locus YOR106W, strain vam3, hits give low values 0.993 | locus YOR231W, strain MKK1, hits give low values 0.97 | locus YOR265W, strain rbl2, hits give low values 0.994 | locus YOR270C, strain vph1, hits give low values 0.895 | locus YOR290C, strain snf2, hits give low values 1.01 | locus YPL051W, strain arl3, hits give low values 1 | locus YPL078C, strain atp4, hits give low values 0.974 | locus YPL106C, strain sse1, hits give low values 1 | locus YPL240C, strain hsp82, hits give low values 1 | locus YPL256C, strain CLN2, hits give low values 0.955
